# An excerpt weighted towards active compounds, which were near 22% of everything screened.
# Pf growth 96h: P. falciparum growth inhibition at 96 hours | P. falciparum luciferase reporter growth, 96 h | AID 504834 | 6.9% of 320,000 active | Potency, µM (highest dose often 28.7 µM), actives largely listed as inhibitors
#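 96 h incubation, 37 C, 5% CO2, of luciferase-reporter P. falciparum-infected RBCs (2% hematocrit, 0.05% parasitemia final) with test compounds; endpoint luminescence.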
# Shiga inhibitor: Shiga toxin inhibition; Vero cells, Shiga toxin protein synthesis inhibition reporter; inhibition, % at 38.7 µM; 9.2% of 290,000 active; AID 2315; in the data active = inhibition mostly above about 28%, no sharp cut-off; inactive = mostly below about 43%
# Pf growth 48h: inhibits P. falciparum growth in the first generation, 48 h | AID 504832 | 5.9% of 310,000 active | Potency, µM (doses to about 28.7 µM), hits mostly inhibitors | P. falciparum luciferase growth in erythrocytes, 48 h
#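 First compound was added to culture medium, then infected red cells at 0.1% parasitemia and 2% hematocrit (final). After incubation at 37 C under 5% CO2, luciferase detection reagent was dispensed and light output recorded.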
# CHX counter: counter-screen for Shiga toxin inhibitors: cycloheximide protein synthesis inhibition. AID 2314. 12% of 300,000 active. max response, %. cell reporter, cycloheximide protein synthesis inhibition counterscreen; in the data active = max response mostly above about 13%, no sharp cut-off; inactive = mostly below about 14%; also: read at 38.3 µM for the half of the compounds with a filed dose
# LmPK inhibitor: inhibitors of Leishmania mexicana pyruvate kinase | Q27686 | purified LmPK, Kinase-Glo ATP luminescence, 1 h | Potency, µM (highest dose often 57.5 µM), actives largely listed as inhibitors | 0.37% of 290,000 active
# Target sequence (Q27686 whole entry, looked up): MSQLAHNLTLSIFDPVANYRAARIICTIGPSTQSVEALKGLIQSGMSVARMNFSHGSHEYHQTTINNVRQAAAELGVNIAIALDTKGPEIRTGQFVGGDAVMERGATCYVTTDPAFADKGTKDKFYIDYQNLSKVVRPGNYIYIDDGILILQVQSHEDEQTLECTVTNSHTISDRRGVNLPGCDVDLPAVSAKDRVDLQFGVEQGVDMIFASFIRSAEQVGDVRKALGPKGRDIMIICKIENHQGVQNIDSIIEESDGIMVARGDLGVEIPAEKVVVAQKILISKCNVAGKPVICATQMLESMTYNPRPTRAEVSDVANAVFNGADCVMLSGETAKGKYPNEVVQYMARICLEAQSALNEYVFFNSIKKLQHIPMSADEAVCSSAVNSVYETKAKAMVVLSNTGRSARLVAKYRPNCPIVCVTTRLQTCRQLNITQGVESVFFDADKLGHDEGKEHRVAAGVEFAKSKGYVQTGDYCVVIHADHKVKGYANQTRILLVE
#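 qHTS format; LmPK 0.1 nM; substrates PEP 0.5 mM and ADP 0.1 mM. One-hour room-temperature incubation, then coupled luciferase luminescence; 0.5 nM enzyme wells mark activation.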
# A number is an active result; - = inactive; ? = inconclusive; . = no result shown; + = active, no number; [ ] = remark or other dose. Unless noted, calls follow the shape of the dose curve; as a rule, active = well fitted inhibition curve with a large enough effect; inconclusive = small, poorly fitted or top-dose-only effect, or another doubt; inactive = no such curve, though single readings can be large or run the other way.
SMILES,Pf growth 96h,Shiga inhibitor,Pf growth 48h,CHX counter,LmPK inhibitor
Cc1cc2c(c(=O)o1)C1O[C@](c3ccsc3)(Cc3cc(C#N)ccc31)O2,?,-,?,-,-[11.5 µM]
Fc1ccccc1CNC(=S)Nc1cccc(C(F)(F)F)c1,-,-,?,-,-
CCCN1CCN(S(=O)(=O)c2c(C)[nH]c(C)c2C(=O)N2CCCCC2)CC1,-,-,-,-,-
CCCCNC(=O)c1cn(CC)c2cc(N3CCN(C)CC3)c(F)cc2c1=O,?,-,?,-,-
O=C(Cn1ncc(N2CCOCC2)c(Br)c1=O)c1ccc(Cl)cc1,-,79.6,-,34.8,-
COc1ccc(OC)c(/C=N\NC(=O)c2cc3c(ccc4ccccc43)o2)c1,?,-,-,-,-
O=C(c1ccc(F)cc1)N1CCN(c2ccccn2)CC1,-,.,-,-,-
COc1ccc(CC(=O)Nc2cccc(C(=O)O)c2C)cc1,?,-,-,15.3,-
C/C(=N\NC(=O)Cc1ccc(Cl)cc1)c1cccnc1,?,-,-,-,-
COc1cccc(-c2cn(-c3cccc(C(F)(F)F)c3)c(=S)[nH]2)c1,?,-,10.4µM,-,-
CC1c2c([nH]c3ccccc23)CCC1C(=O)O (stereo not given),-,-,-,-,-
CN(CC(=O)Nc1ccc(F)cc1)C(=O)c1cc(-c2cccs2)nn1-c1ccccc1,-,.,-,.,.
COc1ccc(NS(=O)(=O)c2ccc(/C=C/C(=O)O)cc2)cc1S(=O)(=O)N1CCOCC1,-,-,-,-,-
O=[N+]([O-])c1ccc(/C=N/Nc2nc(N3CCCCCC3)nc(N3CCCCCC3)n2)o1,?,-,5.2µM,-,-
CCC1CN(C(=O)N2CCC(C(=O)NCc3ccco3)CC2)c2cc(C)ccc2O1 (stereo not given),13µM,-,-,-,-
CC1(C(=O)NCCCN2CCOCC2)Oc2cccnc2NC1=O (stereo not given),-,-,-,-,-
CC(C)(C)c1ccccc1NC(=O)NC1CCN(Cc2c(F)cccc2Cl)CC1,?,-,7.38µM,-,-
O=C(Nc1cccnc1)c1cn(-c2ccccc2)nc1-c1cccs1,-,-,0.59µM,-,-
CC(C)Cc1nc(N2CCCCC2)c(C#N)c2c1CCC2,10.4µM,-,-,-,-
O=C(CSCc1ccc(Cl)cc1)Nc1cccc(C(=O)O)c1,-,52,-,27,-
CSCC(=O)N1CCC(n2nccc2NC(=O)c2ccc3c(c2)OCO3)CC1,?,62,-,36,-
Cc1cc2ccccn2c1C(=O)c1ccc([N+](=O)[O-])o1,?,-,-,34,-
COc1cccc(NC(=O)Nc2ccc3c(c2)nc(C)n3C)c1,-,58.3,-,26.1,?
CN1C(=O)C(CC(=O)NCCc2ccccc2)N(NC(=O)c2ccc(Cl)cc2)C1=S (stereo not given),-,-,?,-,-
Cc1cc(N)n2ncc(-c3ccccc3)c2n1,-,72,.,58,-
SMILES,Pf growth 96h,Shiga inhibitor,Pf growth 48h,CHX counter,LmPK inhibitor
COc1ccc(-n2nc(C(=O)NCc3ccco3)c3c4ccccc4n(C)c3c2=O)cc1,-,-,-,-,-
CC(C)(C)OC(=O)NCCc1nnc(SCc2ccccc2Cl)o1,-[5.75 µM],-,?,-,-
C=CCOCCN(C)C1=NS(=O)(=O)c2cc([N+](=O)[O-])ccc21,-,-,?,-,-
COc1ccc(CCn2c(=N)c(C(=O)NCC3CCCO3)cc3c(=O)n4ccccc4nc32)cc1 (stereo not given),4.7µM,-,4.7µM,-,-
Cc1cc(C(=O)Nc2nncs2)oc1C,2.6µM,.,-,-,-
CC(C)CCOc1ccc(C2=NNC(=O)CC2)cc1,-,43.0,-,25.5,-
Cc1cc(OCC(=O)Nc2ccc3oc(=O)ccc3c2)ccc1Cl,?,-,-,-,-
Cc1ccc(C)c(C(=O)Nc2cc(C)nn2-c2nc(C)cc(C)n2)c1,?,-,13µM,-,-
Cn1nc(C(=O)OCC(=O)Nc2cccc(S(=O)(=O)N3CCCC3)c2)c2ccccc2c1=O,-,-,12µM,-,-
COc1ccccc1/C=C/c1nc2ccc(OC(C)=O)cc2c(=O)o1,1.7µM,-,-,-,-
COc1cc(/C=C2/CC/C(=C/c3ccc(O)c(OC)c3)C2=O)ccc1O,?,-,3.3µM,-,-
CC(C)/C=C/C(=O)N1CCCC(N2CCN(c3ccccc3F)CC2)C1 (stereo not given),?,-,-,-,-
CC(C)(O)c1[nH]c2ccc(C(F)(F)F)cc2c1C(C)(C)O,-,-,-,7.9,-
CNC(=O)c1ccc(-c2ccc(OC)cc2)s1,-,78,-,26,-
O=C(Nc1c[nH]c(=O)[nH]c1=O)c1ccccc1Cl,-,-,-,-,-
CCN(CC)S(=O)(=O)c1ccc(NC(=O)Nc2cccc(C(F)(F)F)c2)cc1,.,-,5.22µM,-,-
CSc1cccc(NC(=O)CN(Cc2ccc(Cl)cc2)S(C)(=O)=O)c1,.,-,-,-,-
CCOC(CNC(=O)C1CCN(S(=O)(=O)c2ccc3nc4c(c(C(=O)O)c3c2)CCCCC4)CC1)OCC,-,-,-,-,-
O=C(CN(c1ccc(F)cc1)S(=O)(=O)c1ccc2c(c1)OCCO2)Nc1ccc2c(c1)OCO2,-,-,?,-,-
N=C1N(/N=C/c2ccccc2)C(=Nc2ccccc2)C(=S)N1c1ccccc1,-,+,?,42,-
COc1ccc(C2=NOC(C(=O)NCC(C)C)C2)cc1 (stereo not given),.,61,-,45,-
COc1ccc(C2CC(=O)C(C=NCCCN3CCOCC3)=C(O)C2)cc1 (stereo not given),3.3µM,-,-,-,-
Cc1ccc(C(=O)CNc2ccc(C)c(Cl)c2)cc1,-,-,-,27,-
COc1ccc(N2CC(C(=O)Nc3nc4ccc(S(C)(=O)=O)cc4s3)CC2=O)cc1 (stereo not given),-,-,-,-,-
CCCCc1cc(=O)oc2c(C)c(OCC(=O)N3C[C@H]4C[C@@H](C3)c3cccc(=O)n3C4)ccc12,?,-,?,-,-
SMILES,Pf growth 96h,Shiga inhibitor,Pf growth 48h,CHX counter,LmPK inhibitor
O=[N+]([O-])c1ccc(C[n+]2cccc3ccc4cccnc4c32)cc1,?,-,0.26µM,-,-
COc1ccc(NC(=O)C2CC(c3ccccc3Cl)=NO2)cc1 (stereo not given),-,-,-,14,-
COc1ccc(CCn2c(=N)c(C(=O)NC3CCCC3)cc3c(=O)n4cccc(C)c4nc32)cc1,0.52µM,-,0.83µM,-,-
Cn1cccc1Cc1nnc(SCC(=O)Nc2ccc3c(c2)OCCO3)n1CCc1ccccc1,11.7µM,-,.,-,-
Cc1ccc(S(=O)(=O)Nc2ccc(NC(=O)Nc3cccc(C(F)(F)F)c3)cc2)cc1,?,-,13.1µM,-,-
CN(C)CCCNc1ncnc2c1cnn2Cc1ccccc1Cl,-,-,-,-,-
Cc1ccc(/C(=N/Nc2nc3ccccc3s2)C2=C(O)c3ccccc3C2=O)cc1,-,44,-,-,-
COCCn1c(SCC(=O)Nc2ccc(N3CCOCC3)cc2)nc2ccccc21,?,-,-,-,-
O=C(O)COc1ccc(S(=O)(=O)N2CCCC2)cc1,?,-,-,-,-
CC(C)(C)SCCNC(=O)c1ccccc1,-,-,.,37,-
O=C(c1ccco1)N1CCN(C(=O)C2CC(=O)N(c3ccccc3)C2)CC1 (stereo not given),?,-,-,-,-
CC1(C)CC(CCNC(=O)c2ccco2)CC(C)(C)N1,.,-,-,-,-
Cc1cc(=O)[nH]c(N/N=C/c2ccccc2Cl)n1,?,-,-,-,-
O=C(COc1ccccc1F)N1CCN(S(=O)(=O)/C=C/c2ccccc2)CC1,-,-,-,-,-
